In PubChem BioAssay AID651821 (The Scripps Research Institute Molecular Screening Center, 2012):
In all, about 370,000 compounds went through this assay and about 4,700 (1.3%) were called active. The sample holds actives, similar compounds and a random draw of the others, so the mix is not that of the screen.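 The calls were made as follows: active = inhibition above the plate cutoff, the mean of all test compounds on that plate plus 3 SD (cut at about 35% in these data); inactive = the rest.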

Experiment: binders of r(CAG) RNA repeats, primary screen, biochemical, fluorescence (AID 651821);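 also: 0% = DMSO alone and 100% = 100 µM mitoxantrone as full dye displacement; higher means more dye released from RNA so lower well fluorescence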
Conditions: r(CAG) RNA repeat, TO-PRO-1 dye displacement fluorescence; at 3 µM; stronger effect = higher value

inhibition, inactive:
CC(=O)Oc1ccc(N(C(C)=O)S(=O)(=O)c2ccc3ccccc3c2)cc1Br 2.18%, CC1(NC(=O)CCS(=O)(=O)c2ccc(Cl)cc2)CCS(=O)(=O)C1 (stereo not drawn) 2.03%, CC1CC1C(=O)OCC(=O)c1c(N)n(C)c(=O)n(C)c1=O (stereo not drawn) -4.36%, Cc1cc(C)nc(NS(=O)(=O)c2ccc(N/C=C\C(=O)c3cccs3)cc2)n1 10.2%, COc1ccc(CN2C/C(=C/c3ccccc3)N3C(=O)C[C@@H](c4ccccc4)N=C23)c(OC)c1 2.75%, Cc1ccccc1NC(=O)COC(=O)c1ccc(Sc2ncn[nH]2)c([N+](=O)[O-])c1 6.52%, CCS(=O)(=O)c1ccc(C(=O)NC)c(Cl)c1Cl -0.44%, COc1ccccc1C(=O)NC1CCCCN(C(C)C)C1=O (stereo not drawn) -0.3%, COc1ccc(NS(=O)(=O)c2ccc(C(=O)Nc3c(C)n(C)n(-c4ccccc4)c3=O)cc2)cc1 10.7%, O=C(COc1ccc2c(C(F)(F)F)cc(=O)oc2c1)Nc1ccc2c(c1)OCCO2 4.46%, COC(=O)[C@H](C(C)C)N1CCc2nnn(Cc3ccc(C)cc3)c2-c2ccccc2S1(=O)=O -0.02%, C=CCN1[C@@H](Cc2ccccc2)COc2cccc(N3CCSCC3)c2S1(=O)=O 5.53%, CCOc1ccc2sc(NS(=O)(=O)c3ccc(N)cc3)nc2c1 9.5%, O=C(c1c[nH]c2ccccc12)N1CCC(Oc2cccnc2)CC1 0.25%, COc1ccccc1OCCn1c(SCC(N)=O)nc2ccccc21 1.66%, CCOc1ccc(CC(=O)Nc2ccc(S(=O)(=O)Nc3cc(C)on3)cc2)cc1OCC 22.4%, CC(=NNC(N)=O)c1ccc(Cl)c(-n2cccc2)c1 1.94%, CC1(C)CC(=O)C=C(NCCN2CCNCC2)C1 -4.08%, Cc1ccc(C)c(-n2c(SCC(=O)O)nc3sc4c(c3c2=O)CCCC4)c1 27.1%, COC(=O)c1ccc2nc(-c3ccc(OC)c(OC)c3)c(Cc3ccccc3)n2c1 9.92%, O=S1(=O)c2c(NCc3ccco3)cccc2Oc2ccccc2CN1Cc1cn(Cc2cccc(C(F)(F)F)c2)nn1 13.6%, CCc1cc(-c2nnc(SCC(=O)NC3CC3)n2C)cs1 -0.55%, CC(=O)C1=C(O)C(=O)N(c2ccc(S(N)(=O)=O)cc2)C1c1ccccc1F (stereo not drawn) 2.58%, Cn1c(SCc2nc3ccccc3s2)nnc1-c1ccc2c(c1)OCO2 -0.18%, O=C(Nc1nc2ccc(Cl)cc2s1)c1cc(-c2ccc(Cl)cc2)nc2ccccc12 7.74%, CCCCCC(O)c1cccc(OCc2ccc3ccccc3n2)c1 (stereo not drawn) 1.42%, COc1cc(C)c(C)cc1S(=O)(=O)N1CCCc2ccccc21 -3.84%, CC1CCCCN1S(=O)(=O)c1ccc(S(=O)(=O)N(CC(=O)Nc2ccccc2)Cc2cccs2)cc1 (stereo not drawn) 2.51%, CC(C)(C)c1ccc(S(=O)(=O)NC(=O)C2(C)CCN2C(=O)CC2CC2)cc1 (stereo not drawn) 5.41%, Cc1ccc(S(=O)(=O)N2[C@@H](c3cccc(Cl)c3)C(C(=O)O)=CC[C@H]2c2ccc(Cl)c(Cl)c2)cc1 25.1%, COc1ccc(N2CCN(CCNS(=O)(=O)c3ccc(C(C)(C)C)cc3)CC2)cc1 -0.11%, Cc1cccc(C(=O)NC(=S)N2CCN(c3ccc([N+](=O)[O-])cc3)CC2)c1 1.75%, COC(=O)Cc1csc(Nc2c(C)n(C)n(-c3ccccc3)c2=O)n1 3.58%, CN(Cc1ccccc1)CC(O)COc1ccc(CNCc2cc3ccccc3s2)cc1 (stereo not drawn) -2.3%, O=S(=O)(Nc1ccc(OC(F)(F)F)cc1)c1cccc2nonc12 3.85%, C=CCn1c(C2CC(=O)N(c3ccc(C)cc3)C2)nc2ccccc21 (stereo not drawn) -6.52%, CC(=O)N1C(=O)/C(=C2\SC(=S)N(NC(=O)c3ccc(O)cc3)C2=O)c2ccccc21 14%, C[C@H]1CCC/C=C/C(=O)c2c(O)cc(O)cc2CC(=O)O1 6.03%, Cc1ccc(NC(=O)C(c2ccccc2)N2CCN(C(=O)c3ccco3)CC2)cc1 (stereo not drawn) 4.43%, CC(C)Nc1nnc(SCC(=O)c2c[nH]c3ccccc23)s1 3.39%, COc1ccc(C(=O)OCCN2CCN(C3CN(Cc4cn(Cc5ccccc5F)nn4)S(=O)(=O)C3)CC2)cc1OC (stereo not drawn) 1.05%, CCC(CO)Nc1cccc2c1S(=O)(=O)N(Cc1cn(Cc3ccccc3C(F)(F)F)nn1)Cc1ccccc1O2 (stereo not drawn) 7.47%

inhibition, active:
O=C(O)c1[nH]c2ccccc2c1C(c1cccc(O)c1)c1c(C(=O)O)[nH]c2ccccc12 61.1%, CCOC(=O)c1cc2cc(-c3c(C(=O)OCC)oc4cc(O)cc(O)c4c3=O)ccc2o1 42.5%, Cc1ccc(-n2c(SCC(=O)Nc3ccc(S(=O)(=O)Nc4nccs4)cc3)nnc2-c2cccnc2)cc1 60.1%, COc1ccc(-c2nn(-c3ccccc3)cc2/C=C\C(=O)Nc2ccc(C(=O)O)cc2)cc1 83.7%, CSc1nnc(NC(=O)c2nc(S(=O)(=O)Cc3ccc(C)cc3)ncc2Cl)s1 42.9%, COc1ccc(Cc2nnc(SCC(=O)Nc3ccc(C)c(Cl)c3)[nH]c2=O)cc1 70.4%, Cc1ccc(C(=O)O)cc1-c1ccc(/C=C2\SC(=O)N(CC(=O)Nc3ccc4c(c3)OCO4)C2=O)o1 56%, Cc1ccc(-n2c(SCC(=O)Nc3ccc(S(=O)(=O)Nc4nccs4)cc3)nnc2-c2ccccn2)cc1 69.8%, O=C(O)c1ccc2c(c1)C(=O)N(c1ccc(/C=C/C(=O)c3ccccc3)cc1)C2=O 46.3%, Cc1cc(Br)cn2c(Cc3cccc(F)c3)c(-c3cccc(Br)c3)nc12 48.4%, O=C1c2cccc3cccc(c23)C(=O)N1CCCCCc1n[nH]c(=S)o1 38.4%
